AGP1 TOR yeast = modulators of TOR pathway AGP1-GFP in S. cerevisiae; 0.02% of 320,000 active; GFP response vs DMSO, % at 10 µM; S. cerevisiae AGP1-GFP multiplex flow cytometry, 3 h; GFP as percent of DMSO wells;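 active means GFP response relative to DMSO above a set limit, near screen average plus 3 SD, cut at about 150% in these data; inconclusive means fewer than 70 cells counted for the yeast strain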;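 further: median GFP channel fluorescence of the gated AGP1 strain per well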
MEP2 TOR yeast = alters MEP2-GFP fluorescence in TOR pathway yeast screen | S. cerevisiae MEP2-GFP strain, flow cytometry GFP, 3 h; 100% = DMSO control level | GFP response vs DMSO, % at 10 µM | 0.51% of 330,000 active;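 active means GFP response versus DMSO above a set limit, roughly screen mean plus 3 SD, cut at about 180% in these data; inconclusive means fewer than 70 cells counted for a yeast strain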;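 further: median GFP fluorescence of the barcode-gated MEP2-GFP cells per well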
LAP4-GFP MLPCN = alters LAP4-GFP fluorescence in TOR pathway yeast screen. AID 2023. S. cerevisiae LAP4-GFP multiplex, flow cytometry GFP, 3 h; median GFP as percent of DMSO wells. 0.34% of 320,000 active. GFP response vs DMSO, % at 10 µM;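 active means GFP response vs DMSO above a set limit, about the screen mean plus 3 SD, cut at about 150% in these data; inconclusive means under 70 cell events counted for the yeast strain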
CIT2-GFP yeast = modulators of TOR pathway CIT2-GFP in S. cerevisiae; AID 2029; GFP response vs DMSO, % at 10 µM; S. cerevisiae CIT2-GFP strain, flow cytometry, 3 h; 100 means same as DMSO wells; 0.065% of 320,000 active;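 active means GFP response relative to DMSO above a set limit, near the screen mean plus 3 SD, cut at about 150% in these data; inconclusive means Fewer than 70 cells measured for a yeast strain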;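 further: ratio of well median GFP fluorescence to mean of DMSO wells on the plate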
VLA-4 inh = inhibition in a human VLA-4 binding assay; P13612; VLA-4 expressing cells, ligand binding flow cytometry; inhibition, % (about 7 µM as worked out from the volumes in the protocol); 0.2% of 330,000 active; AID 2557; in the data active means inhibition above about 50%
Target sequence (P13612 whole entry, looked up): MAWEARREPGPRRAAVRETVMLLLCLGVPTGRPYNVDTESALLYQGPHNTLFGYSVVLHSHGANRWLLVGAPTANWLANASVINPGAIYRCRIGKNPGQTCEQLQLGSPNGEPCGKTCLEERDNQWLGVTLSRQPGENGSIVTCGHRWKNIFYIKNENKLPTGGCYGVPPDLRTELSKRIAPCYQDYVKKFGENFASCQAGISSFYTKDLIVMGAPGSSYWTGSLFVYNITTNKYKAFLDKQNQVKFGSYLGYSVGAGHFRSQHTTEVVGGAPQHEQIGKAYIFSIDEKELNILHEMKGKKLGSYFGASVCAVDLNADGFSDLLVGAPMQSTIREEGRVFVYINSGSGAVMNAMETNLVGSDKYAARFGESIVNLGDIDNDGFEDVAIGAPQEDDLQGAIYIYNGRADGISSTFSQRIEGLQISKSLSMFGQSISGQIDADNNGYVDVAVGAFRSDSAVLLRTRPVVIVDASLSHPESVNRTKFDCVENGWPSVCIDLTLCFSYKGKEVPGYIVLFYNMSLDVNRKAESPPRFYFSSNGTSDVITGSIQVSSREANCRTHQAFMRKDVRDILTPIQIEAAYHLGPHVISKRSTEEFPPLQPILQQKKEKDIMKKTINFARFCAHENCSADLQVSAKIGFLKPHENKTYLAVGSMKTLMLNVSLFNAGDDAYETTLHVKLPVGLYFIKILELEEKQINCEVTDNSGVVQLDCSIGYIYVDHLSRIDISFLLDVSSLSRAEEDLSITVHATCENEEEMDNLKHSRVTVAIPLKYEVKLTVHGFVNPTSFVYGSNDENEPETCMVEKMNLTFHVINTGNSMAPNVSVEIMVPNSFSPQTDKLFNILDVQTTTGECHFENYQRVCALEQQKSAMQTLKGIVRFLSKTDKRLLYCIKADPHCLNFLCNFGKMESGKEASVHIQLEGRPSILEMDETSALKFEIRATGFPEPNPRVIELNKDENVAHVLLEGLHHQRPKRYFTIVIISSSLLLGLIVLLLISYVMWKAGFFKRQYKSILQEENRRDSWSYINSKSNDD
RPL19A-GFP yeast = modulators of TOR pathway RPL19A-GFP in S. cerevisiae; 0.3% of 330,000 active; percent response vs DMSO, % at 10 µM; S. cerevisiae RPL19A-GFP strain, flow cytometry, 3 h; active compounds read low; AID 2025;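 active means percent response vs DMSO below 50%; inconclusive means fewer than 70 events counted for the yeast strain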;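 further: median channel GFP fluorescence of the barcoded RPL19A-GFP strain; ratio of sample median GFP to plate DMSO average so 100% = DMSO; lower means less RPL19A-GFP as with rapamycin TOR inhibition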
LAP4-GFP pick2 = yeast LAP4-GFP modulation, second cherry pick; S. cerevisiae LAP4-GFP strain, flow cytometry GFP, 3 h; AID 2621; GFP response vs DMSO, % at 10 µM; 20% of 590 active; shares compounds with LAP4-GFP MLPCN;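 active means GFP signal as percent of the solvent control above about 150%, meaning raised reporter expression, limit read from the data; inconclusive means fewer than 70 cells counted in the well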;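 further: ratio of well median GFP fluorescence to plate DMSO mean so 100% = DMSO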
MEP2-GFP pick2 = yeast MEP2-GFP modulation, second cherry pick | shares compounds with LAP4-GFP MLPCN | S. cerevisiae MEP2-GFP strain, flow cytometry GFP, 3 h | GFP response vs DMSO, % at 10 µM | 10% of 590 active | AID 2622;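 active means GFP signal above 150% of the solvent control wells, that is a rise of more than half; inconclusive means fewer than 70 yeast cells counted in the well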;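 further: median channel GFP fluorescence of all gated yeast cells per well; ratio of median GFP to plate DMSO average so 100% = DMSO level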
RPL19A GFP CP2 = yeast RPL19A-GFP TOR reporter modulation, second cherry pick; shares compounds with LAP4-GFP MLPCN; S. cerevisiae RPL19A-GFP strain, flow cytometry GFP, 3 h; active compounds read low; 100% means same as DMSO wells; GFP response vs DMSO, % at 10 µM; 3% of 590 active; AID 2623;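 active means under 65% GFP response relative to DMSO; inconclusive means yeast strain with under 70 measured events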;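 further: median GFP channel fluorescence per well over the all cells gate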
CIT2 GFP CP2 = second confirmation of modulators of TOR reporter CIT2-GFP in yeast; S. cerevisiae CIT2-GFP strain, flow cytometry GFP, 3 h; DMSO control wells read 100%; shares compounds with LAP4-GFP MLPCN; 8% of 590 active; GFP response vs DMSO, % at 10 µM;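 active means GFP response vs DMSO above about 150%, limit read from the data; inconclusive means fewer than 70 events counted for a yeast strain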;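 further: median green fluorescence per well over all gated yeast cells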
AGP1-GFP pick2 = second confirmation of modulators of TOR reporter AGP1-GFP in yeast; percent response vs DMSO, % at 10 µM; shares compounds with LAP4-GFP MLPCN; S. cerevisiae AGP1-GFP strain, flow cytometry GFP, 3 h; AID 2643; 590 tested, under 10 active;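 active means over 150 percent of DMSO response; inconclusive means yeast strain measured with under 70 events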;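 further: median GFP channel fluorescence over all cells without mother daughter split; sample median GFP divided by mean DMSO control so 100% equals DMSO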
s288c autofluor = compound is autofluorescent in yeast s288c cells; 610 tested, under 10 active; shares compounds with LAP4-GFP MLPCN; S. cerevisiae s288c, 520 nm autofluorescence, flow cytometry, 3 h; active compounds read high; zero means same as solvent-only cells; fluorescence change (kMESF span) at 33 µM; AID 2757;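 active means fluorescence span over the dose series, or activity score, above about 33, limit read from the data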
s288c autofl DR = TOR screen hit shows autofluorescence in yeast s288c; S. cerevisiae s288c parental, compound autofluorescence, flow cytometry, 3 h; 110 tested, under 10 active; fluorescence change (span) at 33 µM; shares compounds with LAP4-GFP MLPCN;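 active means fluorescence change span, or the activity score built from it, above 25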
TORC1 bypass = wildtype yeast growth loss with TORC1 bypass cells unaffected. shares compounds with LAP4-GFP MLPCN. S. cerevisiae BY4741 spot growth rating, 48-72 h; active compounds read low. growth rating (0-3) at 30 µM. 120 tested, under 10 active. AID 504456;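 active means growth rating at most 1 for wild type yeast while the TORC1 bypass strain still grows fully, rated 3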
An asterisk follows results filed as active; i = inactive; ? = inconclusive; · = not tested or not shown. The list is not random: actives were taken first. Their share in the collection is about 1.1%.

SMILES	AGP1 TOR yeast	MEP2 TOR yeast	LAP4-GFP MLPCN	CIT2-GFP yeast	VLA-4 inh	RPL19A-GFP yeast	LAP4-GFP pick2	MEP2-GFP pick2	RPL19A GFP CP2	CIT2 GFP CP2	AGP1-GFP pick2	s288c autofluor	others
Cc1ccccc1N=C1c2ccccc2C(=O)C1[N+](=O)[O-] (configuration not stated)	100.0	87.2	91.6	103.4	11.0	96.9	·	·	·	·	·	·
Cn1ccc(C(=O)Oc2ccc(C(=O)Nc3ccc(F)cc3F)cc2)n1	76.8	97.5	108.0	86.3	12.4	95.3	·	·	·	·	·	·
COc1ccc(NC(=O)CN(C)C(=O)CCc2ccccc2)cc1	103.8	104.3	99.0	106.0	9.7	102.9	·	·	·	·	·	·
Cc1ccc2nc3c(cc(C(=O)NCC4CCCO4)c(=N)n3C3CCCC3)c(=O)n2c1 (configuration not stated)	88.9	104.1	88.4	94.0	-11.4	50.8	105.2	110.0	97.8	104.3	102.0	·
Cc1ccc2c(c1)c(/C=C/c1cc[n+](C)cc1)c(C)n2C	116.7	289.0*	198.2*	205.6*	·	127.4	·	·	·	·	·	15.6
CNC(=S)N1CCN(CCNC2=CC(=O)CC(C)(C)C2)CC1	104.5	100.3	101.6	99.7	-3.0	104.6	·	·	·	·	·	·
COc1ccccc1/C=C/c1nc(S(=O)(=O)c2ccccc2)c(N(C)C)o1	95.1	97.8	101.4	105.0	-3.0	98.6	·	·	·	·	·	·
COc1cccc(/C=C2\SC(=S)N(CCCC(=O)Nc3ccc(C(=O)O)cc3)C2=O)c1	116.9	116.8	110.4	172.7*	5.9	101.3	104.2	104.8	101.2	98.7	97.8	0.1
CCc1noc(C)c1C(=O)Nc1nc2c(F)cc(F)cc2s1	83.8	94.6	163.1*	65.7	-1.4	86.4	122.1	111.5	93.1	87.1	89.9	·
COc1ccc([C@@]2(C(C)C)ON(c3ccccc3C(F)(F)F)C2=O)cc1	97.0	92.8	105.8	103.7	-6.0	96.2	118.3	106.5	103.6	106.3	97.2	-0.2
Cc1ccc(S(=O)(=O)N2CCCOC2CNC(=O)C(=O)NCc2ccc3c(c2)OCO3)cc1 (configuration not stated)	84.8	104.4	76.0	100.1	-2.3	103.2	·	·	·	·	·	·
O=C1/C(=C\c2ccc(O)c(O)c2)SC(=S)N1Cc1ccccc1	44.3	408.7*	218.9*	202.7*	i	96.7	·	·	·	·	·	33.1*
O=C(Nc1ccc(C(=O)N2CCCC2)cc1)c1ccccc1Br	98.9	100.6	102.5	98.2	-3.4	99.1	·	·	·	·	·	·
CCN(C(=O)CN1CCN(c2cccc(Cl)c2)CC1)c1c(N)n(Cc2ccccc2)c(=O)[nH]c1=O	74.9	132.9	95.6	96.7	5.3	63.0	101.0	99.8	99.8	97.2	100.8	·
COc1ccc(/C=C2\Oc3cc(OCC(=O)N4CCC[C@H]4CO)ccc3C2=O)c(OC)c1	102.5	102.4	103.8	92.0	22.2	93.3	·	·	·	·	·	·
CCC(=O)N1CCc2cc(Br)cc(S(=O)(=O)N3CCC(C(=O)NC(C)(C)C)CC3)c21	103.5	100.7	98.0	103.7	6.4	101.5	·	·	·	·	·	·
O=C(CC(=O)c1ccccc1)Nc1cc(C(F)(F)F)ccc1Cl	93.5	105.3	99.4	91.7	10.3	105.6	100.2	111.8	101.0	101.5	99.5	·
Cc1ccc(O)c(N=Nc2nccs2)c1	74.8	100.0	170.9*	74.9	-11.4	89.0	227.4*	141.5	100.6	132.1	95.4	0.61
Cc1ccc(N=Nc2ccc(O)c3ncccc23)cc1	86.7	99.2	157.1*	79.5	21.8	91.9	188.4*	122.3	102.5	150.2*	100.2	0.2
C=CCOc1cccc(C(=O)/C=C2/C(=O)Nc3ccccc32)c1	104.9	118.4	127.1	105.3	3.6	92.8	·	·	·	·	·	0
CN(C)c1oc(/C=C/c2cccs2)nc1S(=O)(=O)c1ccccc1	13.4	94.9	70.9	82.8	18.1	52.9	99.0	96.5	97.3	95.0	95.3	·
Cc1ccc2[nH]c(C)c(/C=C/c3cc[n+](C)cc3)c2c1	110.0	344.1*	208.6*	223.5*	i	124.2	·	·	·	·	·	16.5
COc1ccc([C@]2(C(C)C)ON(c3ccccc3C(F)(F)F)C2=O)cc1	94.5	95.2	106.8	91.8	9.3	96.1	114.4	106.5	101.3	114.2	108.1	-0.1
CN(c1ccc(OC(=O)CN2C(=O)NC3(CCCC3)C2=O)cc1)S(=O)(=O)c1ccccc1	103.9	104.4	103.7	95.6	-2.7	95.9	·	·	·	·	·	·
CCCc1c(O)nc(SCCN(CC)CC)n(C(=O)c2ccccc2)c1=O	28.5	248.3*	115.8	115.4	29.6	36.5*	97.1	101.5	98.8	96.1	98.6	·
CSc1ccccc1NC(=O)Nc1ccccc1Cl	93.7	99.1	97.8	93.1	6.2	97.5	·	·	·	·	·	·
Cc1ccc(C2CC(=O)Oc3cc(O)ccc32)cc1 (configuration not stated)	90.4	96.7	179.9*	70.2	-14.7	74.7	115.4	138.1	88.7	99.5	111.0	·
